About 8,800 targets were measured; listed, in parts, are those with a hit and a random draw of the rest. About 0.5% of all pairs of compound and target were hits.
Columns and labels:
Assay in all cases: log2 fold change, soluble protein after heating vs DMSO (PISA); higher = thermal stabilisation; K562 lysate, 10 uM; active = over 0.2 and 3.5 SD of the protein, either way, in both replicates (recomputed)
[1] = compound: Cc1cn(-c2cc(NC(=O)c3ccc(C)c(Nc4nccc(-c5cccnc5)n4)c3)cc(C(F)(F)F)c2)cn1 [nilotinib]
Outline: (§1)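 Dounce homogenisation of K562 pellets in PBS pH 7.4 with 1 mM MgCl2 produced a crude extract, used at 1 mg/mL protein. Exposure to 10 μM compound lasted 30 min, and aliquots were then heated for 3 min across 48°C-58°C, pooled and brought to 0.5% NP-40 at 4°C. The supernatant after 21,000xg for 90 min was quantified by TMTpro 16plex LC-MS/MS with channel sums equalised. Duplicate values are given as log-two fold change in thermal stability relative to solvent controls.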

[2] = compound: Cc1nc(Nc2n[nH]c3c2CN(C(=O)N[C@H](CN(C)C)c2ccccc2)C3(C)C)c2sccc2n1
Outline: as §1

[3] = compound: Cc1nc(Nc2ncc(C(=O)Nc3c(C)cccc3Cl)s2)cc(N2CCN(CCO)CC2)n1 [dasatinib]
Outline: as §1

[4] = compound: Cc1ncc(-c2ccnc(Nc3ccc(S(C)(=O)=O)cc3)n2)n1C(C)C
Outline: as §1

[5] = compound: Cn1cc(-c2ccc3c(c2)CCN3C(=O)Cc2cccc(C(F)(F)F)c2)c2c(N)ncnc21
Outline: as §1

[6] = compound: Cn1cc(CNCC2CCN(c3ncc(C(=O)NO)cn3)CC2)c2ccccc21 [quisinostat]
Outline: as §1

[7] = compound: Cn1cncc1[C@@](N)(c1ccc(Cl)cc1)c1ccc2c(c1)c(-c1cccc(Cl)c1)cc(=O)n2C [tipifarnib]
Outline: as §1

[8] = compound: NC(=O)Nc1cc(-c2cccc(F)c2)sc1C(=O)N[C@H]1CCCNC1
Outline: as §1

[9] = compound: NC(=O)c1cnc(N[C@@H]2CCCC[C@@H]2N)nc1Nc1cccc(-n2nccn2)c1
Outline: as §1

[10] = compound: NC1(c2ccc(-c3nc4ccn5c(=O)[nH]nc5c4cc3-c3ccccc3)cc2)CCC1
Outline: as §1

[11] = compound: NCC(=O)Nc1ccc(-n2nc(C(F)(F)F)cc2-c2ccc3c(ccc4ccccc43)c2)cc1
Outline: as §1

[12] = compound: O=C(CCCCCCC(=O)Nc1ccccc1)NO [vorinostat]
Outline: as §1

[13] = compound: O=C(O)c1ccc2c(c1)nc(Nc1cccc(Cl)c1)c1ccncc12 [silmitasertib]
Outline: as §1

[14] = compound: O=C1NC(=O)C(c2cnc3ccccn23)=C1c1cn2c3c(cc(F)cc13)CN(C(=O)N1CCCCC1)CC2
Outline: as §1

[15] = compound: c1cn2cc(-c3ccc4cn[nH]c4c3)nc(Nc3ccc(N4CCOCC4)cc3)c2n1 [entospletinib]
Outline: as §1

Measured: log2 fold change

CUL1 (UniProt Q13616)
inactive: [1] 0.025 | [2] 0.022 | [3] 0.034 | [4] 0.028 | [5] 0.027 | [6] 0.017 | [7] 0.001 | [8] -0.021 | [9] -0.011 | [10] -0.004 | [11] 0.001 | [12] 0.072 | [13] 0.006 | [14] -0.007 | [15] 0.009

COX7B (UniProt P24311)
Chain of UniProt P24311 (P24311 whole entry, looked up): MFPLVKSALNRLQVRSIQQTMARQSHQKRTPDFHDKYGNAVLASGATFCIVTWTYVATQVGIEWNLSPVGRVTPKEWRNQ
inactive: [1] 0.001 | [2] 0.017 | [3] -0.008 | [4] 0.016 | [5] 0.025 | [6] 0.047 | [7] 0.023 | [8] -0.03 | [9] -0.047 | [10] 0 | [11] -0.043 | [12] 0.081 | [13] 0 | [14] 0 | [15] 0.104

CSNK2A1 (UniProt P68400)
Chain of UniProt P68400 (P68400 whole entry, looked up): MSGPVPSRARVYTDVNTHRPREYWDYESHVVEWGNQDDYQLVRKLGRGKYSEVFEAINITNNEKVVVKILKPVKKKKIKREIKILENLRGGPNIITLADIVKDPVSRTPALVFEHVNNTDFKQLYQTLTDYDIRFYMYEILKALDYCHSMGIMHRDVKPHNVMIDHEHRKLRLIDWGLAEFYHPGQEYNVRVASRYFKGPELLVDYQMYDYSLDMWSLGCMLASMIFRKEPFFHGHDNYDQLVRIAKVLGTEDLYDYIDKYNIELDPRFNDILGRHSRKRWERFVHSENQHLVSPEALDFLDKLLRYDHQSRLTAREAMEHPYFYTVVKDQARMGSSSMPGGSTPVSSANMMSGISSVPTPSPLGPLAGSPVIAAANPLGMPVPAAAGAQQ
inactive: [1] -0.022 | [2] 0.061 | [3] 0 | [4] 0.058 | [5] -0.029 | [6] 0.049 | [7] -0.013 | [8] 0.019 | [9] 0.003 | [10] -0.068 | [11] 0.15 | [12] 0.057 | [14] -0.046 | [15] 0.213

DLGAP5 (UniProt Q15398)
inactive: [1] -0.013 | [2] 0.029 | [3] -0.036 | [4] 0 | [5] 0.001 | [6] -0.033 | [7] 0.001 | [8] 0.011 | [9] 0.006 | [10] 0.007 | [11] -0.008 | [13] -0.002 | [14] -0.006 | [15] -0.004
active: [12] -0.252

DNA2 (UniProt P51530)
inactive: [1] 0.011 | [2] 0.007 | [3] 0.069 | [4] 0.005 | [5] 0.05 | [6] -0.069 | [7] -0.04 | [8] 0.043 | [10] 0.067 | [11] -0.059 | [13] 0.127 | [14] -0.027 | [15] -0.053
active: [12] -0.448

DONSON (UniProt Q9NYP3)
Chain of UniProt Q9NYP3 (Q9NYP3 whole entry, looked up): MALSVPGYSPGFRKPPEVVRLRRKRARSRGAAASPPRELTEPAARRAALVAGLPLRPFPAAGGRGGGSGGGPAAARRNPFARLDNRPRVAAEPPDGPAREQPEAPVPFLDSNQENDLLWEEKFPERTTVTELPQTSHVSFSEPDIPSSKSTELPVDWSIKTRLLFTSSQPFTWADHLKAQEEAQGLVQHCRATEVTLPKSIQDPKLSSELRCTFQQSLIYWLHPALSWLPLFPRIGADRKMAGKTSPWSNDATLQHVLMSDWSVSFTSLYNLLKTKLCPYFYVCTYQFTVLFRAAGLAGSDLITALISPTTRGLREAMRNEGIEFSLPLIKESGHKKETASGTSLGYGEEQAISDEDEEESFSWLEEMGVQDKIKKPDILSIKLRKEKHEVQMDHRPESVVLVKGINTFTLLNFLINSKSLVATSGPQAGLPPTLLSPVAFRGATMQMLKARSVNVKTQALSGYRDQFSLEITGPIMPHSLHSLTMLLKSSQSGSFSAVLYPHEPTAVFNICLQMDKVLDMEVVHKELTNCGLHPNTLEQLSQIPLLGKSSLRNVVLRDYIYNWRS
active: [12] -0.401
inactive: [1] 0.035 | [2] 0.004 | [3] -0.031 | [4] 0.066 | [5] -0.035 | [6] -0.051 | [7] -0.024 | [8] -0.003 | [9] -0.022 | [10] 0.082 | [13] -0.123 | [14] 0.032

CINP isoform 3 (UniProt Q9BW66)
Chain of UniProt Q9BW66 (Q9BW66 whole entry, looked up): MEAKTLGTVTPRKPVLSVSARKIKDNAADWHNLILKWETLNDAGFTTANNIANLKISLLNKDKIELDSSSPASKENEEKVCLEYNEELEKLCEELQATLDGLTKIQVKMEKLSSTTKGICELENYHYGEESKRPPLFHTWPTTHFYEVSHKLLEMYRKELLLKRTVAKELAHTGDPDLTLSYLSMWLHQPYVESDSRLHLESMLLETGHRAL
inactive: [1] -0.13 | [2] 0.065 | [3] -0.073 | [4] 0.19 | [5] 0.024 | [6] 0.015 | [7] -0.009 | [8] 0.034 | [9] 0.03 | [11] 0.084 | [14] 0.043 | [15] 0.009

DIAPH1 (UniProt O60610)
Chain of UniProt O60610 (O60610 whole entry, looked up): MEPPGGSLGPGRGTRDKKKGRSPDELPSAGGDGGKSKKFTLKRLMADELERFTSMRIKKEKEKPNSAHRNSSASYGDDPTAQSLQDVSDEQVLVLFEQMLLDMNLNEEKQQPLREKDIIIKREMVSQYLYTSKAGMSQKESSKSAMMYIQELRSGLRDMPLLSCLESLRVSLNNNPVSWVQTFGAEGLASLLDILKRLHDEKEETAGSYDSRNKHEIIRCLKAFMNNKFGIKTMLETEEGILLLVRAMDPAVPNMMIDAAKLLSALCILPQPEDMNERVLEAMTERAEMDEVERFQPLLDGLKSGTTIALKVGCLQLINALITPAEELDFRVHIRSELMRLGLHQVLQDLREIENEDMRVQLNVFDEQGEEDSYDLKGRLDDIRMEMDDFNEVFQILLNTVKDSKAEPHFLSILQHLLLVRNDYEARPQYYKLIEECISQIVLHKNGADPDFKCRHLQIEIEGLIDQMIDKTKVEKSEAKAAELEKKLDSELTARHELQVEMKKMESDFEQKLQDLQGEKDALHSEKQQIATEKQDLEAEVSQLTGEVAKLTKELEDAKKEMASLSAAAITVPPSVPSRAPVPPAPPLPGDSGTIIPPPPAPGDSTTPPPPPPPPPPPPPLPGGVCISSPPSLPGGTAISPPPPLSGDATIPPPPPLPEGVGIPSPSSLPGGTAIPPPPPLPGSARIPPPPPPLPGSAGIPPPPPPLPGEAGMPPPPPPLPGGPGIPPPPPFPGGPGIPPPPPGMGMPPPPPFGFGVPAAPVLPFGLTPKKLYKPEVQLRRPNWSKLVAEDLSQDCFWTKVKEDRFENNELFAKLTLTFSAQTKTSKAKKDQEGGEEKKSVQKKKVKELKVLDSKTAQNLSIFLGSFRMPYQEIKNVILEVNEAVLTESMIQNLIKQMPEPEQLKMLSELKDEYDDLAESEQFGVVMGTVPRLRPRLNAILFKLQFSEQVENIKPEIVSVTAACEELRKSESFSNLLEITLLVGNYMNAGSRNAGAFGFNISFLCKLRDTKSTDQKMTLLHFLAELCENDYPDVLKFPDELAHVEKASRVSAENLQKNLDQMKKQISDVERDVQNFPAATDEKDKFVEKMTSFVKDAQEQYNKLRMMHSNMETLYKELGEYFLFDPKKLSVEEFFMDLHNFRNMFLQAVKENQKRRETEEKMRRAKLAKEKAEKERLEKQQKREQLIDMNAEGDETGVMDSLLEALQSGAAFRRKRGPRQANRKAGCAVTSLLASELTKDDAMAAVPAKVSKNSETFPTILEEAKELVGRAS
inactive: [1] -0.003 | [2] -0.009 | [3] -0.019 | [4] -0.009 | [5] 0.006 | [6] -0.006 | [7] -0.006 | [8] -0.006 | [9] 0.002 | [10] 0.008 | [11] 0.013 | [12] -0.014 | [13] 0.009 | [14] -0.02 | [15] -0.003

CNIH4 (UniProt Q9P003)
Chain of UniProt Q9P003 (Q9P003 whole entry, looked up): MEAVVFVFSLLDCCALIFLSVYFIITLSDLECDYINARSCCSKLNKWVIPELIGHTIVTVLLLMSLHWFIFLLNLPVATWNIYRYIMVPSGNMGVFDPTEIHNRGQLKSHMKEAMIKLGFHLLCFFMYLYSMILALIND
active: [7] -0.515
inactive: [1] 0.074 | [2] -0.327 | [3] 0.132 | [4] -0.12 | [5] 0.063 | [6] -0.068 | [8] 0.088 | [9] 0.076 | [10] -0.136 | [11] 0.09 | [12] 0.08 | [13] 0.055 | [14] 0.114 | [15] 0.038

CLCN3 isoform 2 (UniProt P51790)
active: [12] -0.286
inactive: [1] 0.017 | [2] -0.018 | [3] -0.012 | [4] 0.006 | [5] -0.008 | [6] 0.01 | [7] -0.012 | [8] 0.04 | [9] 0.022 | [10] 0.024 | [11] -0.059 | [13] 0.033 | [14] -0.024 | [15] 0.046

DHRS13 (UniProt Q6UX07)
active: [12] 1.11
inactive: [1] 0.133 | [2] 0.385 | [3] 0.048 | [4] -0.142 | [5] 0.142 | [6] 0.078 | [7] -0.223 | [8] -0.011 | [9] -0.08 | [10] -0.121 | [13] 0.059 | [14] -0.001

DDA1 (UniProt Q9BW61)
active: [12] -0.289
inactive: [1] 0.003 | [2] 0.008 | [3] -0.011 | [4] -0.056 | [5] 0.006 | [6] -0.006 | [7] -0.008 | [8] -0.023 | [9] -0.027 | [10] 0.023 | [11] -0.024 | [13] -0.006 | [14] 0.05 | [15] 0.054

CSNK1D (UniProt P48730)
active: [4] -0.551
inactive: [1] 0.199 | [2] -0.384 | [3] 0.028 | [5] -0.059 | [6] -0.049 | [7] -0.139 | [8] 0.021 | [9] 0.072 | [11] 0.002 | [14] -0.002 | [15] -0.076

DOCK8 (UniProt Q8NF50)
active: [12] -0.489
inactive: [1] -0.007 | [2] -0.023 | [3] -0.045 | [4] 0.04 | [5] 0.058 | [6] -0.053 | [7] -0.033 | [8] 0.032 | [9] 0.016 | [10] 0 | [11] -0.015 | [13] 0.06 | [14] 0.022 | [15] -0.052

CSNK1G3 (UniProt Q9Y6M4)
Chain of UniProt Q9Y6M4 (Q9Y6M4 whole entry, looked up): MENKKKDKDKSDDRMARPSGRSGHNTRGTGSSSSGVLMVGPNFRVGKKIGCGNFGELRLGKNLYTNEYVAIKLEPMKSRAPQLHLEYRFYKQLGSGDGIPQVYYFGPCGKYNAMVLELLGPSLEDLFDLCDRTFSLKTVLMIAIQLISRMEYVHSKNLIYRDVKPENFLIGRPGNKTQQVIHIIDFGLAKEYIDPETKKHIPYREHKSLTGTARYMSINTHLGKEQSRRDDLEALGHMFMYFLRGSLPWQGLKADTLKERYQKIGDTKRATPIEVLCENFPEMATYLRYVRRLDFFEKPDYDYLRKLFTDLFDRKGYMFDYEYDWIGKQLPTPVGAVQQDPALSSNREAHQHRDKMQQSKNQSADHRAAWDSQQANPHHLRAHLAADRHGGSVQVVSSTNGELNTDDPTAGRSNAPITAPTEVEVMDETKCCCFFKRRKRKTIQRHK
inactive: [1] -0.029 | [3] 0.002 | [5] 0.014 | [6] -0.067 | [7] 0.001 | [9] 0 | [10] 0.086 | [11] -0.004 | [12] -0.011 | [13] 0.055 | [14] -0.029 | [15] 0.039
active: [2] 0.428 | [4] 0.388 | [8] 0.397

COG6 (UniProt Q9Y2V7)
active: [12] -0.254
inactive: [1] 0.004 | [2] 0.038 | [3] -0.085 | [4] -0.041 | [5] -0.005 | [6] -0.068 | [7] -0.045 | [8] -0.016 | [9] -0.008 | [10] -0.06 | [11] 0.021 | [13] 0.072 | [14] 0.09 | [15] 0.026

DLD (UniProt P09622)
active: [12] -1.96
inactive: [1] 0.02 | [2] 0.001 | [3] 0.003 | [4] 0.011 | [5] -0.022 | [6] -0.014 | [7] 0.003 | [8] -0.015 | [9] -0.009 | [10] 0.005 | [11] -0.003 | [13] 0.004 | [14] 0.008 | [15] 0.01

DNM2 isoform 4 (UniProt P50570)
Chain of UniProt P50570 (P50570 whole entry, looked up): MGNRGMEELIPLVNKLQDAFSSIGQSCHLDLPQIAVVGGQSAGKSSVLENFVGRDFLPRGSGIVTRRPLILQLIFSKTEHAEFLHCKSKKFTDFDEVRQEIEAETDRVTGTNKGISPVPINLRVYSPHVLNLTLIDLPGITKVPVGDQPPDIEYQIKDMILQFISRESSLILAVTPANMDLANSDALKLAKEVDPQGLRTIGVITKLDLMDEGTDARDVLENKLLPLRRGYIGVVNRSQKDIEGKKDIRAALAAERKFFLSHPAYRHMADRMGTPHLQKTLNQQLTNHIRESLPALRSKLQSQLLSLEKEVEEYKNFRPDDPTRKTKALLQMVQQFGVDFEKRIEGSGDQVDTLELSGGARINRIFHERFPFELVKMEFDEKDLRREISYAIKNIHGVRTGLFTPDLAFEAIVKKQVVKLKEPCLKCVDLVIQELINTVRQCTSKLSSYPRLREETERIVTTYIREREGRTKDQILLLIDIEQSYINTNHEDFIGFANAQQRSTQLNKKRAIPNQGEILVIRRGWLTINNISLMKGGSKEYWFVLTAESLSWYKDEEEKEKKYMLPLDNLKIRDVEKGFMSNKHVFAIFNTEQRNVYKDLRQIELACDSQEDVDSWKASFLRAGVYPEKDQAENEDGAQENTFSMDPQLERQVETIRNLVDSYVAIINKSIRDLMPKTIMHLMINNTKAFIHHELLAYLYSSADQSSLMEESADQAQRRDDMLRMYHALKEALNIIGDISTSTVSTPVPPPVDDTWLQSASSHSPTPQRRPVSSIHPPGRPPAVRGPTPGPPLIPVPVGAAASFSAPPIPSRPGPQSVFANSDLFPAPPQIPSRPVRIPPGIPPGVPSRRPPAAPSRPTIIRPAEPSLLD
active: [12] -0.826
inactive: [1] 0.078 | [2] -0.018 | [3] -0.095 | [4] -0.03 | [5] 0.162 | [6] 0.025 | [7] -0.12 | [8] 0.088 | [9] 0.044 | [10] -0.181 | [13] 0.047 | [14] -0.014 | [15] -0.02

CNTN4 (UniProt Q8IWV2)
Chain of UniProt Q8IWV2 (Q8IWV2 whole entry, looked up): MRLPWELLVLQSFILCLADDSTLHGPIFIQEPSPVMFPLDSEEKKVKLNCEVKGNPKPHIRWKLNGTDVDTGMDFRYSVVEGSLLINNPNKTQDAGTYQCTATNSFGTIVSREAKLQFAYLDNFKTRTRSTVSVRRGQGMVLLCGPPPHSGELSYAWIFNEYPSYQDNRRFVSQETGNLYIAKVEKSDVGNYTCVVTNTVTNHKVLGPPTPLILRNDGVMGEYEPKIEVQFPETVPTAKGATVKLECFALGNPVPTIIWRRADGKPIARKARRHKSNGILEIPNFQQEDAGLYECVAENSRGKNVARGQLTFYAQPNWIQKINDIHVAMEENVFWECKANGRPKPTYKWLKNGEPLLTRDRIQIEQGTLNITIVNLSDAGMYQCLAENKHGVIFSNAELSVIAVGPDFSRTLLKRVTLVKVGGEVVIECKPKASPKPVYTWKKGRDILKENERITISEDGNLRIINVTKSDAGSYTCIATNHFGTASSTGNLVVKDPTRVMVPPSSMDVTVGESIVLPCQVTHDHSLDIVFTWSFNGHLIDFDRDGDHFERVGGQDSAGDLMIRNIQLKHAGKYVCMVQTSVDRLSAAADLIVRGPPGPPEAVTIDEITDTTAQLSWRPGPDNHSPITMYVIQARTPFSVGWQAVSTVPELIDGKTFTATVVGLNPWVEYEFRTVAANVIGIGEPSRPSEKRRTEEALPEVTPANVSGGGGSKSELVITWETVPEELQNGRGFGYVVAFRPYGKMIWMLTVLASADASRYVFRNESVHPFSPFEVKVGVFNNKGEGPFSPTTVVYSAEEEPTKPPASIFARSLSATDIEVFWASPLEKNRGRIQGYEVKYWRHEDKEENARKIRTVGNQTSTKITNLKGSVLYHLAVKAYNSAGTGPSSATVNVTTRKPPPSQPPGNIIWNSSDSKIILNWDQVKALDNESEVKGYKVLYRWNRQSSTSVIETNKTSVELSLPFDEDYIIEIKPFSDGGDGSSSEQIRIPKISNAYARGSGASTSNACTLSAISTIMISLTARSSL
active: [6] -0.561
inactive: [1] 0.127 | [2] -0.06 | [4] 0.306 | [7] -0.006 | [8] 0.151 | [9] 0.072 | [10] -0.024 | [11] 0.173 | [12] -0.026 | [13] -0.09 | [14] 0.274 | [15] 0.06

CHMP4A (UniProt H0YIN6)
inactive: [3] 0.294 | [5] -0.06 | [6] -0.502 | [8] 0.041 | [9] 0.066 | [14] 0.287

DDR1 isoform 5 (UniProt Q08345)
inactive: [1] 0.036 | [2] 0.013 | [3] 0.083 | [4] -0.216 | [5] 0.103 | [6] 0.045 | [7] -0.012 | [8] -0.054 | [14] -0.026 | [15] -0.153
